Test results reported in PubChem BioAssay.
Calls of active or inactive are those of the source.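 The calls were made as follows, unless noted: active = fluorescence slope higher than the sample average by over 3 SD (cut at about -0.22 in these data, passing the limit was not always enough); inactive = the rest.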

Columns and labels:
[1] = inhibitors of TNFa-induced NFkB p65 translocation, primary screen, imaging, HUVEC, MLSMR starter and 10KST1 sets (AID 438;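 active = inhibition above 20% together with a positive visual image hit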;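 also: compound added about 3h40 before a 20 min TNFalpha stimulation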;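 as to inhibition: signal is the nuclear over cytoplasmic p65 intensity ratio per well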); details: HUVEC TNFa-induced p65 nuclear translocation; cell count: measured here: nuclei count (cytotoxicity indicator), at 2.08 µM; inhibition: at 2 µM, stronger effect = higher value, 0% TNFa-plus-vehicle, 100% no-TNFa wells
[2] = inhibitors of mutant huntingtin aggregation, primary screen, imaging, exon1htt(103Q)mCFP cells, high-content imaging (AID 483;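 active = visual image review flags a hit and inhibition of aggregation exceeds 20%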;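 also: compound exposure lasted 3 days before fixation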;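 as to nuclei count: percent of the per-plate median nuclei count of sample wells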); details: exon1htt(103Q)mCFP cell line, aggregate imaging, at 2 µM; inhibition of aggregation: stronger effect = higher value; nuclei count: measured here: cell count, toxicity
[3] = inhibitors of E-selectin induction by TNFa, primary screen, imaging, HUVEC, immunofluorescence, MLSMR starter and 10KST1 sets (AID 487;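 active = visually confirmed hit in the image check and inhibition above 20%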;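 as to inhibition: signal is fraction of cell area covered by stained E-selectin grains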;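 as to nuclei count: 100% = median nuclei count of all wells on the same plate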); details: HUVEC TNFalpha-induced E-selectin immunofluorescence imaging, at 2 µM; inhibition: stronger effect = higher value; nuclei count: measured here: cell number, toxicity
[4] = target: Voltage-gated potassium channel subunit beta-2 (Rattus norvegicus) (UniProt P62483); assay: KvBeta enzyme negative modulators, primary screen, biochemical, NADPH fluorescence (AID 622); details: recombinant KvBeta, 4-cyanobenzaldehyde reduction, at 10 µM, stronger effect = higher value;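 also: slope of raw intensity against log time taken from 70 to 1610 s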
[5] = target: Voltage-gated potassium channel subunit beta-2 (Rattus norvegicus) (UniProt P62483); assay: KvBeta positive modulators, primary screen, biochemical, NADPH fluorescence (AID 623;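 active = NADPH fluorescence slope more negative than the mean of all samples by about 3 SD, 99.7% confidence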;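 also: fluorescence intensity change per second fitted from 20 to 320 s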); details: Recombinant KvBeta, NADPH fluorescence decrease slope, 10 min; at 10 µM; stronger effect = lower value
[6] = target: Alpha-2C adrenergic receptor (Homo sapiens) (UniProt P18825); assay: modulators of alpha2C/GIRK thallium flux, primary screen, cell-based, HEK293 alpha2C/GIRK1/2 (AID 624;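 active = fluorescence slope after compound addition differing from the mean of all screened samples at 99.7% confidence, in either direction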;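 also: slope of fluorescence ratio to pre-addition baseline per second over 15 to 24 s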); details: thallium flux BTC fluorescence, at 10 µM, actives lie on both sides
[7] = inhibitors of Sendai virus-induced IRF3 signaling, primary screen, TLR/RLR signaling modifier project, cell-based, Sendai virus stimulus, luciferase, 10K MLSCN set (AID 602276;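 active = inhibition at or above 50% at 10 µM; inactive = inhibition below 50%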;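 also: firefly luciferase from ISG56 promoter only with Renilla not read in this screen; 0% = Sendai virus plus DMSO and 100% = medium plus DMSO without virus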); details: HEK293 RL24 IRF3 luciferase reporter, at 10 µM, stronger effect = higher value
[8] = inhibitors of poly I:C-induced TLR3 signaling, primary screen, cell-based, poly I:C stimulus, luciferase, 10K MLSCN set (AID 602277;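 active = inhibition of the reporter signal at or above 50%; inactive = inhibition below 50%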); details: HEK293-TLR3 RL24 IRF3 luciferase reporter, at 10 µM, stronger effect = higher value

Chain of Alpha-2C adrenergic receptor (Homo sapiens) (P18825 whole entry, looked up): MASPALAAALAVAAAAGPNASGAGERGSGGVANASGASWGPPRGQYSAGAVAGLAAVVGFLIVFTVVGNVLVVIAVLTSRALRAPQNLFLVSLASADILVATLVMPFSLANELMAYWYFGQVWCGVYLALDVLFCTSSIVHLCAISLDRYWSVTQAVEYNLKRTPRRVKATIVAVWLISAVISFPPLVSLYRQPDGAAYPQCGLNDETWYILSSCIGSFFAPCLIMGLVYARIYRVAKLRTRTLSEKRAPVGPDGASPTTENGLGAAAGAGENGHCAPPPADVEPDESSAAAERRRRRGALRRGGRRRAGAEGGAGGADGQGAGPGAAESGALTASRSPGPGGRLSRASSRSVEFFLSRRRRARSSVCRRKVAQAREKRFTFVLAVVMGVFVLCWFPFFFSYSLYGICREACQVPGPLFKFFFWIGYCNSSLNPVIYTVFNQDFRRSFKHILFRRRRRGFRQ
Chain of Voltage-gated potassium channel subunit beta-2 (Rattus norvegicus) (P62483 whole entry, looked up): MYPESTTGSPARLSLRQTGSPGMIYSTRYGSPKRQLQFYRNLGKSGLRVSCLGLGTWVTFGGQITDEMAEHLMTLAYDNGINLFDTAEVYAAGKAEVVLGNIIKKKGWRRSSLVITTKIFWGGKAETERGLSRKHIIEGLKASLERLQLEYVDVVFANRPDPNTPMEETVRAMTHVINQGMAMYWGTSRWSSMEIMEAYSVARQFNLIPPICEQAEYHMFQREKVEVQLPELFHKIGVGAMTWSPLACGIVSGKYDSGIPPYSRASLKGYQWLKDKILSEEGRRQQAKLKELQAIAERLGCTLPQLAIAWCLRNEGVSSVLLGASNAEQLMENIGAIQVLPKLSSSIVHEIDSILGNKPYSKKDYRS

Structure (SMILES) | cell count [1] | inhibition [1] | inhibition of aggregation [2] | nuclei count [2] [%] | inhibition [3] | nuclei count [3] [%] | fluorescence slope [4] | NADPH fluorescence slope [5] | slope [6] | inhibition [7] | inhibition [8]
Cn1c(CN2CCOCC2)nnc1SCC(=O)NCCc1ccccc1 | 444 | -1% (inactive) | 0.2% (inactive) | 118 | -161% (inactive) | 210 | -0.613 (inactive) | 6.8e-06 (inactive) | 0.00528 (inactive) | -8.38% (inactive) | -42.9% (inactive)
O=C(c1ccc2ccccc2n1)N1CCN(c2ccccc2)CC1 | 874 | 0% (inactive) | -15% (inactive) | 107 | -78.3% (inactive) | 142 | -0.476 (inactive) | 9.7e-06 (inactive) | 0.00614 (inactive) | -18.5% (inactive) | -4.71% (inactive)
Cn1c(=N)c(S(=O)(=O)c2ccccc2)cc2c(=O)n3ccccc3nc21 | 442 | -5.1% (inactive) | -1.9% (inactive) | 114 | -85.8% (inactive) | 235 | -0.517 (inactive) | -9.2e-06 (inactive) | 0.00488 (inactive) | -14.3% (inactive) | -10.5% (inactive)
CS(=O)(=O)NCc1ccc(C(=O)NCc2ccccc2)cc1 | 640 | 3.3% (inactive) | 0% (inactive) | 104 | -19.7% (inactive) | 109 | -0.415 (inactive) | -3.9e-05 (inactive) | 0.003 (inactive) | -0.454% (inactive) | 5.61% (inactive)
CCCn1c(SCC(=O)NC(C)(C)C)nnc1C(C)C | 603 | -6.3% (inactive) | 6.5% (inactive) | 102 | 19.4% (inactive) | 99.9 | -0.537 (inactive) | -0.000121 (inactive) | 0.00641 (inactive) | 13% (inactive) | 23.2% (inactive)
O=C(OCC(=O)c1cccs1)C1=COCCO1 | 656 | -7.6% (inactive) | -9.8% (inactive) | 105 | 5.3% (inactive) | 119 | -0.345 (inactive) | -2.7e-05 (inactive) | 0.00586 (inactive) | -24.9% (inactive) | -83.1% (inactive)
C#CCSc1nnc(-c2ccccc2)c(=O)[nH]1 | 903 | -8.2% (inactive) | 0.6% (inactive) | 127 | -57.3% (inactive) | 109 | -0.505 (inactive) | -4.9e-05 (inactive) | 0.00603 (inactive) | -0.0999% (inactive) | -4.88% (inactive)
COc1ccc(C(=O)NCc2nnc(SC)n2C2CCCCC2)cc1 | 591 | -2.4% (inactive) | -1.1% (inactive) | 96 | -35.7% (inactive) | 101 | -0.521 (inactive) | -3.9e-05 (inactive) | 0.00737 (inactive) | 18.8% (inactive) | 26% (inactive)
COc1cc(NC(=O)c2nccnc2C(=O)O)cc(OC)c1 | 856 | 1.2% (inactive) | -12.8% (inactive) | 81.8 | -30.5% (inactive) | 117 | -0.554 (inactive) | -2e-05 (inactive) | 0.00607 (inactive) | -3.73% (inactive) | 6.75% (inactive)
Cn1c(=O)oc2cc(S(=O)(=O)N3CCCC(C(=O)NCC4COc5ccccc5O4)C3)ccc21 (stereo not drawn) | 751 | -1.9% (inactive) | -6.6% (inactive) | 105 | -40.9% (inactive) | 124 | -0.575 (inactive) | 1.7e-05 (inactive) | 0.00726 (inactive) | -12.4% (inactive) | -5.33% (inactive)
Cc1ccc(S(=O)(=O)N2CCCC(c3nnc4n3-c3ccccc3SC4)C2)cc1 (stereo not drawn) | 431 | 3.4% (inactive) | 4.2% (inactive) | 95.7 | -34% (inactive) | 103 | -0.67 (inactive) | -3.6e-05 (inactive) | 0.00342 (inactive) | 16.2% (inactive) | 19.1% (inactive)
COc1ccc(Cc2nc(-c3ccc(Br)cc3)no2)cc1 | 366 | 6% (inactive) | -7% (inactive) | 105 | -17.5% (inactive) | 107 | -0.28 (inactive) | 2e-05 (inactive) | 0.00781 (inactive) | -28.1% (inactive) | -62.7% (inactive)
COc1cccc(C=Nc2ccc3c(c2)OCCO3)c1O | 301 | 5.1% (inactive) | 9% (inactive) | 97.3 | 25.8% (inactive) | 83.4 | -0.501 (inactive) | -3.1e-05 (inactive) | 0.00551 (inactive) | 12.6% (inactive) | -2.51% (inactive)
COC(=O)c1sc(N)c(C(=O)OC)c1COC(=O)C1CC(=O)N(Cc2ccco2)C1 (stereo not drawn) | 303 | -1.9% (inactive) | -1.7% (inactive) | 100 | -45.6% (inactive) | 124 | -0.265 (inactive) | -4.3e-05 (inactive) | 0.00671 (inactive) | 15.8% (inactive) | 11.9% (inactive)
CCOc1ccc(N(C(C)C(=O)NC2CCCCCC2)S(C)(=O)=O)cc1 (stereo not drawn) | 355 | 2.7% (inactive) | -10.8% (inactive) | 109 | -40.2% (inactive) | 107 | -0.342 (inactive) | -4e-05 (inactive) | 0.00764 (inactive) | 3.76% (inactive) | 19.7% (inactive)
COc1ccc(NC(=O)c2oc3ccccc3c2NC(=O)c2ccco2)cc1 | 317 | -4.8% (inactive) | 23.6% (inactive) | 95.9 | -4.1% (inactive) | 95.1 | -0.411 (inactive) | 2.7e-05 (inactive) | 0.00551 (inactive) | -10.3% (inactive) | -48.1% (inactive)
CN(C)Cc1cn(CCC(=O)O)c2ccccc12 | 331 | 5.3% (inactive) | -18.2% (inactive) | 90.8 | 9.1% (inactive) | 103 | -0.481 (inactive) | 4.3e-05 (inactive) | 0.00704 (inactive) | -16.1% (inactive) | 19.4% (inactive)
CN(C)c1ccc(C=Nc2ccc(N(C)C)cc2)cc1 | 345 | 3.4% (inactive) | -8.7% (inactive) | 106 | 14.2% (inactive) | 118 | -0.512 (inactive) | -3.7e-05 (inactive) | 0.00615 (inactive) | -5.99% (inactive) | -19% (inactive)
O=C(NCCSCc1ccco1)Nc1cccc(Cl)c1 | 502 | 3.6% (inactive) | -7.7% (inactive) | 99.9 | -67.4% (inactive) | 115 | -0.673 (inactive) | 1.6e-05 (inactive) | 0.0115 (inactive) | 2.33% (inactive) | -54.8% (inactive)
CCOC(=O)CN1CC23C=CC(O2)C(C(=O)NCc2ccc(F)cc2)C3C1=O (stereo not drawn) | 572 | -2% (inactive) | 15.7% (inactive) | 106 | -142% (inactive) | 131 | -0.589 (inactive) | -1.1e-05 (inactive) | 0.00638 (inactive) | 14% (inactive) | 27.7% (inactive)
CCOCCn1c(CN2CCN(c3cccc(Cl)c3)CC2)nc2c1c(=O)n(C)c(=O)n2C | 743 | -15.7% (inactive) | -5.1% (inactive) | 104 | -20% (inactive) | 103 | -0.592 (inactive) | -4.2e-05 (inactive) | 0.00703 (inactive) | 1.6% (inactive) | 22.6% (inactive)
CCN(CC)S(=O)(=O)c1ccc(C(=O)N2CCN=C2SCc2cccnc2)cc1 | 213 | -3.9% (inactive) | -5.6% (inactive) | 99.7 | -32.1% (inactive) | 122 | -0.587 (inactive) | -1.9e-05 (inactive) | 0.0061 (inactive) | -1.95% (inactive) | 9.81% (inactive)
CCCn1c(SCC(=O)NCc2ccco2)nc2c1c(=O)n(C)c(=O)n2C | 433 | -9.2% (inactive) | 16.5% (inactive) | 104 | -144% (inactive) | 160 | -0.379 (inactive) | -4.1e-05 (inactive) | 0.0049 (inactive) | 16.6% (inactive) | 10.9% (inactive)
COCCN(CC(=O)Nc1ccccc1C)S(=O)(=O)c1ccc(S(=O)(=O)N2CCCC2)cc1 | 404 | -9.5% (inactive) | -6.7% (inactive) | 103 | -18.2% (inactive) | 69.8 | -0.416 (inactive) | -7.2e-05 (inactive) | 0.0043 (inactive) | 7.63% (inactive) | 13.5% (inactive)
CN(C)S(=O)(=O)N1CCN(S(=O)(=O)c2ccc(F)cc2)CC1 | 787 | 3.6% (inactive) | -7% (inactive) | 103 | -118% (inactive) | 141 | -0.436 (inactive) | -9.3e-07 (inactive) | 0.00495 (inactive) | -20.1% (inactive) | -21% (inactive)
CCCCc1ccc(NC(=O)C2CCCO2)cc1 (stereo not drawn) | 387 | -1.8% (inactive) | -7.2% (inactive) | 105 | -122% (inactive) | 98.5 | -0.376 (inactive) | -3e-05 (inactive) | 0.00635 (inactive) | -42.7% (inactive) | -136% (inactive)
COc1ccc(OC)c(C2=NOC(C(=O)Nc3cc(C)nn3-c3ccccc3)C2)c1 (stereo not drawn) | 605 | 5.8% (inactive) | -4.1% (inactive) | 84.1 | 10.7% (inactive) | 107 | -0.605 (inactive) | -4.8e-05 (inactive) | 0.00657 (inactive) | 7.53% (inactive) | 19.2% (inactive)
S=C(NCC1CCCO1)n1nnc2ccccc21 (stereo not drawn) | 718 | -5.9% (inactive) | -2.9% (inactive) | 94.6 | 52% (inactive) | 92.8 | -0.399 (inactive) | 4.6e-05 (inactive) | 0.00794 (inactive) | 12.9% (inactive) | 13.5% (inactive)
